This is an account of results in publication PMC5540273 (PLoS ONE, 2017).

Molecules are shown by their SMILES.

Some test systems named below: TNIK; TNK1; TNK2; TNNI3K; TRKB; TRPM6; TSSK1B; TSSK3.
Common to all, as to conditions: concentration: 1 μM, replicates: in singlicate; n = 1
In another assay the test system is T1, TRKA.
T1 construct: gene NTRK1

In a further assay the test system is T2, TRKC.
T2 construct: gene NTRK3
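Note: KINOMEscan kinase panel screen.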

Regarding `Nc1ncnc2[nH]c(-c3ccccc3)nc12` [AH5015], the “%Inh” value with TNIK is 1%; in the assay with TNK1, 0%; in the assay on TNK2, 24%; in the assay with TNNI3K, 11%; with TRKA, 0%; in the assay on TRKB it was 45%. The “%Inh” value was determined as 26% in the assay with TRKC, 4% with TRPM6, 9% in the assay with TSSK1B and 7% in the assay with TSSK3.
`Cc1cccc(-c2nc(-c3ccc(S(C)(=O)=O)cc3)sc2-c2ccnc(NCCc3ccccc3)c2)c1`: the “%Inh” value in the assay on TNIK is on record as 10%; in the assay with TNK1, 0%; in the assay on TNK2 it was 0%; in the assay on TNNI3K, 0%; in the assay on TRKA, 0%; in the assay with TRKB it was 0%. Also, the “%Inh” value in the assay on TRKC came to 15%; in the assay with TRPM6, 0%; in the assay with TSSK1B it was 0%; in the assay with TSSK3 it was 0%.
As to `CC(C)(C)c1ccc(C(=O)Nc2cn3cc(Cl)ccc3n2)cc1`, the “%Inh” value stood at 4% in the assay on TNIK; 30% in the assay with TNK1; 2% in the assay on TNK2; 0% in the assay on TNNI3K; 0% in the assay on TRKA; 0% in the assay on TRKB. Further, the “%Inh” value in the assay on TRKC, in the assay on TRPM6, with TSSK1B and with TSSK3 was 0% throughout.
`CS(=O)(=O)c1ccc(-c2c(-c3ncn[nH]3)sc(N3CCOCC3)c2C#N)cc1`: the “%Inh” value with TNIK was 20%; with TNK1, 55%; in the assay on TNK2, 17%; in the assay with TNNI3K, 0%; in the assay on TRKA it was 13%; with TRKB, 0%. Also, the “%Inh” value in the assay with TRKC was found to be 0%; in the assay with TRPM6 it was 0%; in the assay on TSSK1B it was 29%; with TSSK3, 5%.
For `CCn1c(-c2cccnc2O)nc2cnccc21` [SB-736715], the “%Inh” value with TNIK amounted to 0%; in the assay on TNK1, 8%; in the assay with TNK2, 0%; in the assay with TNNI3K it was 0%; with TRKA it was 0%; in the assay on TRKB, 3%. Moreover, the “%Inh” value with TRKC, in the assay with TRPM6, in the assay on TSSK1B and in the assay on TSSK3 was 0% each time.
In the case of `Cc1cccc(-c2nc(Nc3cccc(C(N)=O)c3)c3ccccc3n2)n1` [GW876019], the “%Inh” value in the assay on TNIK is recorded as 2%; with TNK1, 5%; in the assay with TNK2, 15%; in the assay on TNNI3K it was 0%; in the assay on TRKA, 0%; in the assay with TRKB it was 0%. In addition, the “%Inh” value with TRKC was determined as 0%; in the assay with TRPM6, 0%; in the assay with TSSK1B, 10%; with TSSK3 it was 0%.
For `COc1ccc(C2=C(Nc3cccc(C(=O)O)c3)C(=O)NC2=O)cc1` [SB-390765], the “%Inh” value with TNIK was 0%; in the assay on TNK1, 5%; in the assay on TNK2, 6%; in the assay with TNNI3K it was 0%; with TRKA, 47%; with TRKB, 0%. Besides, the “%Inh” value was 22% in the assay on TRKC, 0% in the assay on TRPM6, 8% in the assay on TSSK1B and 0% in the assay on TSSK3.
Turning to `COc1cccc(NC(=O)NC2CCN(c3ccnc(Nc4ccc(F)cc4)n3)C2)c1` (stereo not drawn) [GSK1379721], the “%Inh” value in the assay on TNIK is 0%; with TNK1, 0%; in the assay on TNK2, 0%; with TNNI3K, 2%; in the assay with TRKA it was 42%; with TRKB it was 59%. The “%Inh” value in the assay on TRKC came to 80%; in the assay with TRPM6 it was 26%; with TSSK1B, 9%; in the assay on TSSK3, 23%.
For `Cc1c(O)cccc1Nc1ccnc2ccc(C(F)(F)F)cc12.Cl` [GW466413], the “%Inh” value with TNIK is on record as 0%; with TNK1, 0%; in the assay with TNK2 it was 17%; in the assay on TNNI3K, 0%; with TRKA, 9%; in the assay with TRKB, 0%. The “%Inh” value with TRKC is 31%; in the assay on TRPM6, 0%; in the assay on TSSK1B it was 0%; in the assay with TSSK3, 1%.
Take `O=C1NC(=O)C(N2CCc3ccccc32)=C1c1ccccc1Cl` [SB-373598]: the “%Inh” value was 5% in the assay with TNIK; 3% with TNK1; 11% in the assay with TNK2; 4% with TNNI3K; 22% in the assay with TRKA; 0% in the assay on TRKB. Moreover, the “%Inh” value in the assay on TRKC is 4%; with TRPM6, 11%; with TSSK1B it was 8%; with TSSK3, 18%.
Take `Cl.c1ccc(-c2n[nH]cc2-c2ccnc(-c3ccc(CN4CCOCC4)cc3)c2)nc1` [GW776245]: the “%Inh” value in the assay with TNIK turned out to be 30%; in the assay with TNK1, 42%; in the assay on TNK2 it was 0%; with TNNI3K, 0%; with TRKA it was 0%; with TRKB it was 0%. In addition, the “%Inh” value with TRKC, with TRPM6, with TSSK1B and in the assay on TSSK3 was 0% in each case.
Take `Cc1ccc(NC(=O)Nc2cc(C(C)(C)C)nn2-c2ccccc2)cc1` [GSK1014915]: the “%Inh” value in the assay with TNIK is 0%; in the assay on TNK1, 0%; in the assay with TNK2, 15%; in the assay on TNNI3K, 21%; with TRKA it was 0%; in the assay on TRKB, 28%. Further, the “%Inh” value in the assay on TRKC worked out at 26%; with TRPM6, 24%; with TSSK1B, 2%; in the assay on TSSK3, 14%.
Consider `Cc1ccccc1-n1cnc2c(N)ncnc21` [SKF-97510], for which the “%Inh” value in the assay with TNIK is reported as 0%; in the assay with TNK1, 0%; in the assay with TNK2 it was 7%; in the assay with TNNI3K it was 0%; in the assay with TRKA, 0%; with TRKB, 0%. For the same molecule, the “%Inh” value is 0% with TRKC, 66% in the assay with TRPM6, 0% with TSSK1B and 0% in the assay with TSSK3.
In the case of `NC(=O)c1nnc2ccccc2c1N`, the “%Inh” value is listed as 3% with TNIK; 0% in the assay on TNK1; 0% with TNK2; 5% with TNNI3K; 74% in the assay on TRKA; 20% with TRKB. Besides, the “%Inh” value is on record as 10% in the assay with TRKC, 24% in the assay on TRPM6, 5% with TSSK1B and 11% in the assay with TSSK3.
Regarding `Cn1ccc2ncnc(Oc3cccc(C(=O)Nc4ccccc4)c3)c21`, the “%Inh” value with TNIK turned out to be 16%; with TNK1, 3%; in the assay on TNK2, 9%; in the assay with TNNI3K, 1%; in the assay with TRKA, 21%; with TRKB, 0%. The “%Inh” value with TRKC is reported as 0%; with TRPM6 it was 0%; in the assay with TSSK1B it was 9%; with TSSK3, 0%.
For the molecule `COc1ccccc1-c1ccc2c(NC(=O)C3CC3)n[nH]c2n1` [SB-711239], the “%Inh” value is 0% in the assay on TNIK; 4% in the assay on TNK1; 8% in the assay with TNK2; 14% in the assay on TNNI3K; 24% in the assay on TRKA; 0% in the assay on TRKB. Also, the “%Inh” value came to 20% with TRKC, 0% in the assay with TRPM6, 0% in the assay with TSSK1B and 21% in the assay with TSSK3.
`Cc1cc(N2Cc3ccccc3C2)nc(Nc2ccc(S(=O)(=O)N3CCOCC3)cc2)n1.Cl` [GSK1669917]: the “%Inh” value in the assay on TNIK is given as 0%; in the assay with TNK1, 0%; with TNK2 it was 7%; in the assay with TNNI3K, 0%; in the assay on TRKA, 0%; with TRKB it was 0%. For the same molecule, the “%Inh” value is 0% in the assay with TRKC, 9% with TRPM6, 0% with TSSK1B and 8% in the assay on TSSK3.
Regarding `O=c1cc(N2CCOCC2)nc2n(Cc3cccc(Cl)c3Cl)ccn12` [GSK2286295], the “%Inh” value is reported as 0% with TNIK; 8% with TNK1; 12% in the assay on TNK2; 13% with TNNI3K; 0% in the assay with TRKA; 0% in the assay with TRKB. Also, the “%Inh” value in the assay with TRKC was found to be 0%; in the assay with TRPM6, 25%; with TSSK1B, 0%; with TSSK3, 47%.
